In the library only some 2.4% were active in any assay of this set; here they are far more common.
Platelet DG rel – platelet dense granule release activity; hit rate 0.22% among 300,000; AID 1663; inhibition, %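 (compounds screened at 7.5 µM in platelet-rich plasma)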; human platelet-rich plasma, SFLLRN dense granule ATP release, luminescence;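 active = mean replicate score, as percent of positive control, at or above 50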
SENP7 block – inhibitors of human SENP7 protease. AID 434973. inhibition, % at 5 µM. hit rate 1.5% among 330,000. recombinant SENP7, Z-RLRGG-aminoluciferin luminescence, 40 min. Q9BQF6;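 active = inhibition above about 50% at the single test dose, limit read from the data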
SENP8 block-1 – inhibitors of human SENP8 protease; Q96LD8; recombinant SENP8, Nedd8 substrate fluorescence; hit rate 0.64% among 360,000; inhibition, % at 20 µM; in the data active = inhibition mostly above about 40%, no sharp cut-off; inactive = mostly below about 27%
SENP6 block – inhibitors of human SENP6 protease. Q9GZR1. Recombinant SENP6 catalytic domain, aminoluciferin luminescence. inhibition, % at 10 µM. hit rate 1.8% among 330,000. AID 2599;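 active = inhibition above about 50% at the single tested dose, limit read from the data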
Target sequence (Q9GZR1 628-1112 limits assumed): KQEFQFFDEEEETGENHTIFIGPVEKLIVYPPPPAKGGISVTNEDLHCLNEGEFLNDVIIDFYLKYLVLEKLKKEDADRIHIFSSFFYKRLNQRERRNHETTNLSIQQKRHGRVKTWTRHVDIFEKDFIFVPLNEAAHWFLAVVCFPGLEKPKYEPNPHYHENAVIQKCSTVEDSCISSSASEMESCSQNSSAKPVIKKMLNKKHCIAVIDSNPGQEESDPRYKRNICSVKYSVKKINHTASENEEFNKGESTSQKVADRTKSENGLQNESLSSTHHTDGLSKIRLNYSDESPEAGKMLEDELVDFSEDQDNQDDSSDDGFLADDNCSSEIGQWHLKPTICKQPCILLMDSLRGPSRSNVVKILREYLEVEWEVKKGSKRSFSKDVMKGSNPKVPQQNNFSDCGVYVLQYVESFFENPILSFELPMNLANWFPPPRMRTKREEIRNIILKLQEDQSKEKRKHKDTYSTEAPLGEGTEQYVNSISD
SENP8 block-2 – SENP8 protease inhibition | Q96LD8 | purified SENP8, Z-RLRGG-aminoluciferin cleavage, luminescence | inhibition, % at 10 µM | hit rate 1.2% among 330,000 | AID 2540; in the data active = inhibition above about 50%
SENP8 conf – human SENP8 inhibition, confirmed; shares compounds with SENP7 block; Recombinant SENP8, Z-RLRGG-aminoluciferin luminescence, 60 min; inhibition, % at 12.5 µM; hit rate 40% among 6,200; AID 488912;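 active = mean inhibition across replicates above about 50%, limit read from the data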
SENP6 confirm – human SENP6 inhibition, confirmed; shares compounds with SENP7 block; recombinant SENP6, Z-RLRGG-aminoluciferin luminescence; inhibition, % at 12.5 µM; hit rate 58% among 6,200
SENP7 confirm – confirmation of human SENP7 protease inhibitors; recombinant SENP7, Z-RLRGG-aminoluciferin luminescence, 40 min; shares compounds with SENP7 block; AID 488917; hit rate 69% among 6,200; inhibition, % at 12.5 µM
Casp3 SENP sel – inhibits human caspase-3 in SENP selectivity test; shares compounds with SENP7 block; purified caspase-3, Z-DEVD-aminoluciferin luminescence, 60 min; inhibition, % at 12.5 µM; hit rate 60% among 6,200; AID 488918;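 active = mean inhibition above about 50%, limit read from the data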
Luc interf – counter-screen for SENP inhibitors: luminescence interference. shares compounds with SENP7 block. Pre-incubated SENP8/Z-RLRGG-aminoluciferin, luciferase luminescence interference. inhibition, % at 12.5 µM. hit rate 39% among 6,200;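 active = mean inhibition above about 50% when retested at one dose, limit read from the data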
A number is an active result; – = inactive; · = not tested or not shown.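 The calls were made as follows, unless noted: active = mean inhibition above about 50% in the one-dose retest (limit read from the data); inactive = the rest.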

SMILES	Platelet DG rel	SENP7 block	SENP8 block-1	SENP6 block	SENP8 block-2	SENP8 conf	SENP6 confirm	SENP7 confirm	Casp3 SENP sel	Luc interf
O=C(Nc1nnc(S(=O)(=O)N2CCCC2)s1)c1cccc([N+](=O)[O-])c1	–	–	–	52	–	–	–	–	–	–
N#CC1(NC(=O)CN2CCN(S(=O)(=O)c3ccccc3F)CC2)CCCC1	–	–	–	–	–	·	·	·	·	·
CC(=O)c1ccc(S(=O)(=O)N2CCCCC2C(=O)O)cc1 (configuration not stated)	–	–	–	–	–	·	·	·	·	·
Cc1cccc(NC(=O)COC(=O)CCc2c[nH]c3ccccc23)c1	·	–	–	–	–	·	·	·	·	·
COC(=O)c1ccc(N/C=C\C(=O)c2ccc3c(c2)OCO3)cc1	–	–	–	–	–	·	·	·	·	·
Cc1ccc(NC2=CC(=O)C(=O)c3ccccc32)c(C)c1	·	–	–	51	–	–	–	–	–	–
Cc1ccc(N2CC(C(=O)N3CCN(Cc4ccc5c(c4)OCO5)CC3)CC2=O)cc1 (configuration not stated)	–	–	–	–	–	·	·	·	·	·
Nc1c(C(=O)NCc2ccco2)c2nc3ccccc3nc2n1CCc1ccccc1F	–	–	–	51	–	–	–	–	–	–
O=C1c2ccccc2C(=O)N1CCOc1ccccc1	–	–	–	60.1	–	–	–	73.2	59.3	52.0
COc1ccc(NC(=O)CCNS(=O)(=O)c2ccc(C)c(C)c2)cc1OC	–	–	–	–	–	·	·	·	·	·
COc1cc(/C=N/NC(=O)c2nonc2C)ccc1O	53	77	–	67	82	89	89	98	97	89
NC(=S)Nc1cccc2cc3ccccc3cc12	–	–	–	61	–	51	60	74	–	61
O=C(Nc1nc2cc3c(cc2s1)OCO3)c1ccco1	–	·	–	·	·	·	·	·	·	·
COc1ccc2c(c1)sc1nc(-c3ccccc3)cn12	54	99	–	96	96	–	101	104	98	99
Brc1ccc(-c2ncc(-c3ccccc3)cn2)cc1	–	74	–	–	–	–	–	–	–	–
Fc1ccc(-c2csc(Nc3ccccn3)n2)cc1	–	89.7	–	86.9	83.5	91.2	92.2	99.8	70.1	58.4
Cc1cc(/C=C2/SC(=S)N(c3cccc(Cl)c3)C2=O)c(C)n1-c1cccnc1	–	–	–	–	–	·	·	·	·	·
CN(c1ccc(C(=O)Nc2ccc(CC#N)cc2)cc1)S(C)(=O)=O	–	–	–	–	–	·	·	·	·	·
O=C(N/N=C/c1ccc2c(c1)OCO2)c1ccc2c(c1)OCO2	–	–	–	–	–	·	·	·	·	·
O=C(NC(=S)Nc1ccccc1Br)c1ccc2c(c1)OCO2	–	–	–	–	–	·	·	·	·	·
CC(C)OC(=O)Nc1ccc(-c2ccc(NC(=O)OC(C)C)cc2Cl)c(Cl)c1	–	–	–	–	–	·	·	·	·	·
Cc1nc(NC(=O)c2cccs2)ccc1Br	–	81	–	–	70	82	82	95	80	70
CSc1ccc(/C=N/NC(=O)c2ccc(C)c(C)c2)cc1	–	–	–	–	–	·	·	·	·	·
CSc1nc(N)nc2c1ncn2CC(=O)N1CCN(Cc2c(C)cc(C)cc2C)CC1	·	–	–	–	–	·	·	·	·	·
COc1cc(/C=C/c2nc3ccccc3s2)cc(OC)c1O	–	–	–	–	–	·	·	·	·	·
SMILES	Platelet DG rel	SENP7 block	SENP8 block-1	SENP6 block	SENP8 block-2	SENP8 conf	SENP6 confirm	SENP7 confirm	Casp3 SENP sel	Luc interf
Cc1ccsc1/C=C1\CCc2ccccc2C1=O	64	99	–	94	96	100	101	104	100	96
Oc1c(C=NCc2ccc(F)cc2)[nH]c2ccc(Br)c(Cl)c12	–	–	·	–	–	·	·	·	·	·
COc1ccc(/C=N/NC(=O)c2ccco2)cc1OCc1ccccc1	–	–	–	–	–	·	·	·	·	·
N#CC(=C1CCCC1)c1nc(-c2ccccc2O)cs1	–	90	–	86	63	–	–	–	53	55
NC(=O)c1ccccc1NC(=O)Nc1ccc(F)c(Cl)c1	–	96	–	92	92	64	88	99	90	91
O=c1[nH]cnc2c1ncn2[C@@H]1O[C@H](COS(=O)(=O)O)[C@@H](O)[C@H]1O	·	–	–	–	–	·	·	·	·	·
CCOc1ccc(S(=O)(=O)N2CCCCC2)cc1NS(=O)(=O)c1cccs1	·	–	–	–	–	·	·	·	·	·
CC(C)C1C(C#N)=C(N)Oc2n[nH]c(-c3ccccc3)c21 (configuration not stated)	–	–	–	–	–	·	·	·	·	·
O=C(Nc1ccccc1)c1ccc(CSc2ccccn2)cc1	–	98	–	97	93	87	98	103	96	–
CCCCNc1c(-c2ccc(SC(C)CC)cc2)nc2ccccn12 (configuration not stated)	–	83	–	97	74	73	64	94	82	83
Cc1ccc([N+](=O)[O-])cc1N/C=C1\CCc2ccccc2C1=O	–	–	–	79	–	–	–	–	–	–
COC(=O)c1ccc(/C=C2\SC(=S)N(CCCC(=O)N3CCOCC3)C2=O)cc1	·	·	–	·	·	·	·	·	·	·
C/C(N)=C(/C#N)C(=O)CSc1nc2scc(-c3ccc(F)cc3)c2c(=O)n1C	–	–	–	–	–	·	·	·	·	·
COc1cc(/C=C(\C#N)C(=O)NCC2CCCO2)ccc1OCCC(C)C (configuration not stated)	–	–	–	–	–	·	·	·	·	·
CCC(C)(C)c1nnc(NC(=O)c2cccc([N+](=O)[O-])c2)s1	–	–	–	–	–	·	·	·	·	·
Nc1nonc1-n1nnc(C(=O)N/N=C/c2ccc(Cl)cc2Cl)c1CN1CCOCC1	–	–	–	–	–	·	·	·	·	·
COC(=O)Nc1nnc(-c2ccccc2Cl)s1	–	72	–	76	–	57	56	83	–	–
Cc1cc2ncn(S(=O)(=O)c3ccc(S(=O)(=O)N4CCCCCC4)cc3)c2cc1C	–	68	–	–	–	–	–	–	–	–
Cc1c(N=Cc2c(O)n(C)c(=O)c3ccccc23)c(=O)n(-c2ccccc2)n1C	–	–	–	52	–	–	–	–	–	–
O=C(COc1ccccc1)NCC(=O)N1CCCC1	–	–	–	–	–	·	·	·	·	·
Cc1c(C#N)c(O)[nH]c(=O)c1N=Nc1ccc(Cl)c(C(=O)O)c1	–	–	–	–	–	·	·	·	·	·
O=C1CC(c2ccccc2)Oc2cc(O)cc(O)c21 (configuration not stated)	–	–	–	–	–	·	·	·	·	·
COC(=O)c1sc(NC(=S)NC(=O)c2ccccc2Cl)nc1C	–	–	–	62	–	–	–	–	–	–
